# PubChem BioAssay
# Activity calls are given as the source filed them.
# Assays:
# [1] = system: Human papillomavirus type 1a protein E7 (residues 44-93); experiment: HPV1a E7 fragment binders on microarrays, primary screen, biochemical, small-molecule microarray, residues 44-93, 635 nm fluorescence (AID 1108); settings: small-molecule microarray binding, fluorescence 635 nm; higher = more signal;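 also: E7 fragment applied at 1 µg/mL in TBST for 1 h at 4 C; score combines spot fluorescence with its signal to noise ratio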
# [2] = modulators of HCV replicon luciferase signal, primary screen, HCV replication inhibitor project, Huh7 cells, luciferase reporter (AID 1109); settings: 48 h, higher = more signal;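 also: huh7 hepatoma cells harbouring a luciferase neomycin HCV replicon reporter; luciferase luminescence as measure of HCV replicon replication; test concentration not given here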
# [3] = molecular target: Left-right determination factor 2 (Homo sapiens) (UniProt O00292); experiment: LEFTY2 binders on small-molecule microarrays, primary screen, biochemical, small-molecule microarray, 635 nm fluorescence scan (AID 1110); settings: LEFTY2 binding, higher = more signal
# [4] = molecular target: Calmodulin-1 (Homo sapiens) (UniProt P0DP23); experiment: CALM1 binders on microarrays, EGTA buffer, profiling panel, biochemical, small-molecule microarray, Cy5-labelled CALM1 (AID 1111); settings: Cy5-CALM1 binding fluorescence, higher = more signal;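 also: labelled calmodulin applied in Tris saline Tween buffer holding calcium plus EGTA and DTT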
# [5] = molecular target: Calmodulin-1 (Homo sapiens) (UniProt P0DP23); experiment: calcium-bound CALM1 binders on microarrays, profiling panel, artefact control for SMM control-protein annotation, biochemical, small-molecule microarray, Cy5-labelled CALM1, plus calcium (AID 1112); settings: Cy5-CALM1 binding fluorescence, higher = more signal;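 also: score merges spot fluorescence with signal to noise from triplicate slides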
# [6] = small-molecule microarray binders of probe aWnt5a, primary screen, biochemical, biotinylated probe, 635/667 nm fluorescence (AID 1113); settings: higher = more signal;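 also: score merges 667 nm fluorescence intensity with signal-to-noise per printed feature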
# [7] = small-molecule microarray binders of probe aShh, primary screen, biochemical, biotinylated probe, 635/667 nm fluorescence (AID 1114); settings: higher = more signal;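 also: probe is biotin-labelled aShh protein from a stem cell growth factor screen; measures binding of labelled protein to compounds printed on the slide; score merges feature fluorescence at 667 nm with signal-to-noise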
# [8] = small-molecule microarray binders of probe aNog, primary screen, biochemical, biotinylated probe, 635/667 nm fluorescence (AID 1115); settings: higher = more signal;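 also: probe is biotinylated aNog protein used at 0.15 µg/mL for 1 h at 4 C; z-score combines 667 nm fluorescence of each spot with its signal to noise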
# [9] = molecular target: Torsin-1A-interacting protein 1 (Homo sapiens) (UniProt Q5JTV8); experiment: LAP1 binders from COS7 cell lysate, primary screen, small-molecule microarray, 635/667 nm fluorescence (AID 1116); settings: COS7-hLAP1 lysate binding, 635 nm fluorescence, higher = more signal
# [10] = molecular target: Alpha-bungarotoxin (Bungarus multicinctus) (UniProt P60615); experiment: alpha-bungarotoxin binders on microarray, profiling panel, artefact control for SMM control protein annotation, biochemical, small-molecule microarray, Alexa647 label, 635/667 nm fluorescence (AID 1117); settings: alpha-BTX-A647 binding fluorescence, higher = more signal
# Albumin (Bos taurus) = Albumin (Bos taurus) (UniProt P02769); experiment: bovine serum albumin binders on microarray, profiling panel, artefact control for SMM control protein annotation, biochemical, small-molecule microarray, Alexa647 label, 635/667 nm fluorescence (AID 1118); settings: BSA-A647 binding, fluorescence 635 nm, higher = more signal;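 also: score merges 667 nm emission intensity and signal-to-noise per printed compound spot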
# [11] = small-molecule microarray binders of probe aXIP, primary screen, biochemical, NeuroSMM set, 635/667 nm fluorescence (AID 1119); settings: higher = more signal, called active from +8 up or from −8 down;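 also: probe is the protein aXip251-270 applied at 1 µg/mL to compound-printed slides; binding of probe to printed compounds measured as 667 nm fluorescence plus signal to noise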
# [12] = small-molecule binders of probe aNOTCH3, primary screen, biochemical, small-molecule microarray, 635/667 nm fluorescence (AID 1120); settings: higher = more signal;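 also: probe is a biotin-tagged antibody raised against NOTCH3 rather than NOTCH3 protein; score merges spot fluorescence near 667 nm with spot signal to noise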
# [13] = small-molecule binders of probe aNOTCH2, primary screen, biochemical, small-molecule microarray, 635/667 nm fluorescence (AID 1121); settings: higher = more signal;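 also: score merges feature fluorescence read at 667 nm with its signal to noise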
# [14] = molecular target: Carbonic anhydrase 2 (Homo sapiens) (UniProt P00918); experiment: CAII small-molecule binders, profiling panel, biochemical, small-molecule microarray, Alexa647-labelled CAII (AID 1122); settings: CAII-A647 binding fluorescence, higher = more signal
# [15] = COS7 lysate on small-molecule microarray, probe aHis, 635 nm (AID 1123); settings: COS7 cell lysate, fluorescence, higher = more signal;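 also: z-score combines 667nm fluorescence intensity with signal-to-noise per printed compound spot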
# [16] = compound binding in COS7 lysate, probe aLAP1, primary screen, cell lysate, small-molecule microarray (AID 1124); settings: probe aLAP1, fluorescence, higher = more signal;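 also: lysate comes from COS7 cells expressing LAP1 and is applied at 0.3 µg/mL; score merges spot fluorescence near 667 nm with signal-to-noise over triplicate slides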
# Sam68 (KHDRBS1) = experiment: Sam68 small-molecule binders, primary screen, biochemical, small-molecule microarray, 635 nm fluorescence (AID 1125); settings: small-molecule microarray binding, higher = more signal;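 also: score merges 667 nm channel intensity with signal to noise over triplicate slides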
# [17] = system: Chordin-like protein 2 (CHRDL2); experiment: CHRDL2 small-molecule binders, primary screen, biochemical, small-molecule microarray, 635 nm fluorescence (AID 1126); settings: small-molecule microarray binding, fluorescence 635 nm; higher = more signal;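 also: printed compound slides probed with Chrdl2 protein at 4 µg/mL for 1 h at 4 C; score merges 667 nm emission intensity with signal to noise over three replicate slides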
# [18] = molecular target: Concanavalin-A (Canavalia ensiformis) (UniProt P02866); experiment: ConA small-molecule binders, primary screen, artefact control for SMM control protein annotation, biochemical, small-molecule microarray, Alexa647 label, 635 nm (AID 1127); settings: ConA-A647 binding fluorescence, higher = more signal;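 also: z combines 667 nm emission intensity with signal-to-noise across three replicate slides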
# Chain of Concanavalin-A (Canavalia ensiformis) (P02866 whole entry, looked up): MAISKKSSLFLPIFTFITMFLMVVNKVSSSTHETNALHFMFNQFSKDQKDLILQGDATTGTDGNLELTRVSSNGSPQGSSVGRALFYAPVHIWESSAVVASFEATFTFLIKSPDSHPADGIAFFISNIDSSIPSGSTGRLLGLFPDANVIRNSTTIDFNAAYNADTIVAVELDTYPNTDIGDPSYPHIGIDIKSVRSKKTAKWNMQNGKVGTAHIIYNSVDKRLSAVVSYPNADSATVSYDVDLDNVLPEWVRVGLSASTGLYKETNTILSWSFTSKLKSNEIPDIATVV
# Chain of Left-right determination factor 2 (Homo sapiens) (O00292 whole entry, looked up): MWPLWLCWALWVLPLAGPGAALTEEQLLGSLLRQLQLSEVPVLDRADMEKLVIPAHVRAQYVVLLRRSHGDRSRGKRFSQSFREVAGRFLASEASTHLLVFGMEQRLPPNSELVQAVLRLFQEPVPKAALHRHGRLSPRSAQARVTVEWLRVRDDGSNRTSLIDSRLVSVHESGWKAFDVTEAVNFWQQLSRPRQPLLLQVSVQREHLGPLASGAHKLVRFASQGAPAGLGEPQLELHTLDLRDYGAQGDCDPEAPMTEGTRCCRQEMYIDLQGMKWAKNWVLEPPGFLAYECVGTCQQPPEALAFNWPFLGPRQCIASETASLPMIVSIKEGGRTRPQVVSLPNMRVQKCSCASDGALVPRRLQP
# Chain of Albumin (Bos taurus) (P02769 whole entry, looked up): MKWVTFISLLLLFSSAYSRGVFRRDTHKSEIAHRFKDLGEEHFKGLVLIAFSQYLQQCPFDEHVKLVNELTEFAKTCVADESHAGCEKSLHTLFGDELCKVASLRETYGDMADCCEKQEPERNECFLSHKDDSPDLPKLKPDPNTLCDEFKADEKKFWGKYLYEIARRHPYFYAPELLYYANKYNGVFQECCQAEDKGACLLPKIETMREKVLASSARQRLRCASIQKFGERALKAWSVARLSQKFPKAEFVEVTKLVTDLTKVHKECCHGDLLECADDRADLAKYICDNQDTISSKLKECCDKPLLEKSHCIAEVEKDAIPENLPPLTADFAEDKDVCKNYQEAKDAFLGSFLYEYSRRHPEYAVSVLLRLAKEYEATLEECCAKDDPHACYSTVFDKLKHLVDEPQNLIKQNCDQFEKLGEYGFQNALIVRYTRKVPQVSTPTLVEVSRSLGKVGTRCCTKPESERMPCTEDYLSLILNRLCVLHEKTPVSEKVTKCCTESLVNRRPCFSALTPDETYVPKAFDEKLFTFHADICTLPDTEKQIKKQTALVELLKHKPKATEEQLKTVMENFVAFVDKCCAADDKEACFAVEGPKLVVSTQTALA
# Chain of Torsin-1A-interacting protein 1 (Homo sapiens) (Q5JTV8 whole entry, looked up): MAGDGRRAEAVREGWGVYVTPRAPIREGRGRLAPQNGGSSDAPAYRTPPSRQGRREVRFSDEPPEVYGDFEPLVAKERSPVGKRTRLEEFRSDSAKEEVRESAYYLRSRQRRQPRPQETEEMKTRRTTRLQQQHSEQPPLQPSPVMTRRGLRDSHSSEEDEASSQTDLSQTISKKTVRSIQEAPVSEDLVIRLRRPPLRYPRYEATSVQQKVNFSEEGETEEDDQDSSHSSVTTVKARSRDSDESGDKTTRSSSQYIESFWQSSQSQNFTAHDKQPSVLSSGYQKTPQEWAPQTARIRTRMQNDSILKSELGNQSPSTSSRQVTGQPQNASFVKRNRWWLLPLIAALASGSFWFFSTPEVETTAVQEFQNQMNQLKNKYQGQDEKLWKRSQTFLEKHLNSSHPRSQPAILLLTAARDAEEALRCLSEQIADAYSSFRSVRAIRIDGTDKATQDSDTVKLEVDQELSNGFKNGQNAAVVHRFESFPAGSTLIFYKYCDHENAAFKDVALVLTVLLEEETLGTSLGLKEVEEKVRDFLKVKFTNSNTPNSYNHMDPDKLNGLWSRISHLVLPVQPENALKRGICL
# Chain of Alpha-bungarotoxin (Bungarus multicinctus) (P60615 whole entry, looked up): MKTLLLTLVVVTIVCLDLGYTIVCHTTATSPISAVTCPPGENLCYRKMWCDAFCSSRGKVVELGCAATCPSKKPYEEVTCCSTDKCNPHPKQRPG
Structure (SMILES),composite z-score [1],z-score [2],composite z-score [3],composite z-score [4],composite z-score [5],composite z-score [6],composite z-score [7],composite z-score [8],composite z-score [9],composite z-score [10],composite z-score (Albumin (Bos taurus)),composite Z-score [11],composite z-score [12],composite z-score [13],composite z-score [14],composite z-score [15],composite z-score [16],composite z-score (Sam68 (KHDRBS1)),composite z-score [17],composite z-score [18]
[N-]=[N+]=NCc1ccccc1C[C@]1(C(N)=O)N=C(c2ccc(OCCCO)cc2)O[C@H]1c1ccccc1N=[N+]=[N-],1.4,-0.507,0.308,1.18,0.596,0.193,0.232,1.08,1.71,1.24,0.421,-0.338 (inactive),0.327,0.0185,0.513,1.46,0.312,1.23,-0.652,1.09
C=C(CCCC)C(=O)CC[C@@H](OC(=O)c1ccccc1-c1ccccc1C(=O)O)c1ccc(CO)o1,0.776,-0.705,0.584,-0.213,-0.483,-0.0478,0.108,-0.266,1.23,-0.146,0.26,-0.27 (inactive),0.135,-0.0028,0.549,0.413,0.941,1.18,0.593,0.786
CC1CC/C=C\[C@H]2OC34C=CCN(Cn5nnc6ccccc65)C(=O)[C@H]3N(CCCO)C(=O)[C@@H]4C2C(=O)O1 (stereo not given in full),-0.311,-0.486,-1.28,-0.484,0.25,-0.228,0.0121,-0.201,0.479,-0.744,0.757,0.372 (inactive),-0.272,-0.115,0.926,0.016,1.2,-0.119,-1.33,-0.668
[N-]=[N+]=NCc1ccccc1[C@H]1OC(c2ccc(OCCCO)cc2)=N[C@@]1(Cc1ccccc1)C(=O)NCC(O)CO (stereo not given in full),1.13,-1.38,-0.524,1.52,0.564,0.507,0.128,1.9,1.51,0.131,0.691,0.0638 (inactive),0.506,-0.0013,0.76,3.42,0.941,0.966,-0.609,-0.0213
COc1ccc([Si](C)(C)[C@H]2[C@H](CC(=O)N3CCC[C@H]3CO)O[C@@]3(C(=O)N(Cc4cccc(N5CCC5=O)c4)c4ccccc43)[C@@H]2C)cc1,1.41,-2.36,0.992,-0.105,-0.363,-0.0203,0.265,0.572,0.901,0.872,-0.654,-0.804 (inactive),0.229,-0.0392,0.395,0.789,-0.0115,1.31,0.95,0.759
O=C1O[C@@H](c2ccccc2)[C@@H](c2ccccc2)N2[C@@H](c3ccc(O)cc3)[C@]3(C(=O)Nc4ccccc43)[C@@H](C(=O)NC[C@H](O)c3ccccc3)[C@H]12,1.13,-0.427,0.091,0.843,0.713,-0.0659,-0.0232,-0.0899,0.137,0.262,0.726,0.0895 (inactive),-0.242,-0.0885,0.699,1.66,-0.238,0.607,0.458,0.442
C=C(C(=O)CC[C@@H](OC(=O)c1cccnc1)c1ccc(OCCO)cc1)C(C)C,0.16,-4.49,0.286,-0.277,-1.85,-0.0145,-0.0035,-0.0863,2.09,0.46,-0.541,-0.471 (inactive),0.123,-0.179,0.0384,-0.266,0.354,0.921,0.606,0.303
C#C[C@H](O[Si](C#CCCCCCC)(C(C)C)C(C)C)c1ccccc1,0.228,0.242,-0.234,-0.302,-0.351,-0.131,-0.341,0.167,-0.0173,0.0612,-0.22,0.364 (inactive),-0.22,-0.155,0.342,0.43,-0.281,0.524,-0.0786,-0.0042
O=C1O[C@H](c2ccccc2)[C@H](c2ccccc2)N2[C@H]1[C@@H](C(=O)Nc1nc3ccccc3s1)[C@]1(C(=O)Nc3ccc(C#CC4=CCCCC4)cc31)[C@H]2c1ccc(OCCO)cc1,0.945,-1.91,0.56,1.36,0.536,-0.176,-0.188,1.37,-0.513,2.12,0.897,-0.495 (inactive),0.225,-0.0144,0.761,2.68,0.596,1.3,0.448,1.12
Cc1ccc([C@H]2C(C(=O)O)=C[C@@H](C(C)C)N2S(=O)(=O)c2ccc(C)cc2)cc1,1.39,0.58,-0.448,0.995,0.237,0.0597,-0.0769,0.129,0.984,0.11,0.284,-0.236 (inactive),0.0596,0.0161,0.772,2.86,-0.134,1.3,-0.209,0.555
CC1CC/C=C\[C@H]2OC34C=CCN(CCN5CCOCC5)C(=O)[C@H]3N(CCCCCO)C(=O)[C@@H]4C2C(=O)O1 (stereo not given in full),-1.78,0.824,0.0111,-1.87,-1.59,-0.224,-0.0769,-0.321,-0.595,-1.06,-1.19,0.905 (inactive),-0.178,-0.175,0.899,-0.471,-0.653,-1.25,-0.191,-0.233
